In PubChem BioAssay (EPA / NIEHS):
The source made the active and inactive calls. The calls were made as follows: active = hit-call score of the fitted dose curve at least 0.9, where 1 is the maximum; inactive = score below 0.9.

Experiment: CCTE_Shafer_MEA_acute_firing_rate_mean: CCTE's Neural Acute Assay for Mean Firing Rate, Shafer Lab (AID 2284009);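 also: analyzed for loss of signal so actives lower firing rate relative to DMSO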
How it was run: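 Percent change in well-mean firing rate was derived from extracellular spikes detected at 8x rms noise (300-5000 Hz band-pass) before and after a 40-min compound exposure. Cultures were primary rat cortical neurons, tested at 0.03-40 uM.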
In the case of `CCOc1nc(F)cc2nc(S(=O)(=O)Nc3c(Cl)cccc3Cl)nn12`, the outcome is reported as “inactive”.
For `N#CN=C1SCCN1Cc1ccc(Cl)nc1`, the outcome was “inactive”.
For `Clc1nc(Cl)nc(Nc2ccccc2Cl)n1`, the outcome was “inactive”.
In the case of `CC1(C)C(C(=O)OC(C#N)c2cccc(Oc3ccccc3)c2)C1(C)C` (stereo unspecified), the outcome is reported as “inactive”.
For `O=C(Nc1ccccc1-c1ccc(Cl)cc1)c1cccnc1Cl`, the outcome was “inactive”.
For `CNC(=O)Oc1cccc2ccccc12`, the outcome was “inactive”.
For `COP(=S)(OC)SCn1nnc2ccccc2c1=O`, the outcome was “inactive”.
With `OC(c1ccc(Cl)cc1)(c1ccc(Cl)cc1)C(Cl)(Cl)Cl` the AC50 was 2.15 µM (active).
With `C=C(C)CN(CC)c1c([N+](=O)[O-])cc(C(F)(F)F)cc1[N+](=O)[O-]` the AC50 was 31.9 µM (active).
In the case of `CN/C(=N\[N+](=O)[O-])NCc1cnc(Cl)s1`, the outcome is reported as “inactive”.

Experiment: CCTE_Harrill_HTTr_Viability_MCF7: CCTE's 6-hour Cell Viability Assessment for the High-Throughput Transcriptomics (HTTr) Platform, in MCF-7 cells cultured in DMEM + 10% fetal bovine serum, Harrill Lab (AID 2284010)
How it was run: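 Viability measured through PI dye exclusion by high-content imaging at 6 h post-dosing.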
In the case of `COC(=O)NS(=O)(=O)c1ccc(N)cc1`, the outcome is reported as “inactive”.
With `COc1cc(OC)nc(NC(=O)NS(=O)(=O)c2ncccc2OCC(F)(F)F)n1` the outcome was “inactive”.
In the case of `COP(=O)(OC)O/C(C)=C/C(=O)N(C)C`, the outcome is reported as “inactive”.
With `Nc1cnn(-c2ccccc2)c(=O)c1Cl` the outcome was “inactive”.
In the case of `CCC(C)n1c(=O)[nH]c(C)c(Br)c1=O` (stereo unspecified), the outcome is reported as “inactive”.
For `C=CCOC(=O)C(C)(C)OC(=O)c1cc(-n2c(=O)cc(C(F)(F)F)n(C)c2=O)ccc1Cl`, the outcome was “inactive”.
For `CC1(C)CON(Cc2ccccc2Cl)C1=O`, the outcome was “inactive”.
In the case of `CCOc1nc(F)cc2nc(S(=O)(=O)Nc3c(Cl)cccc3Cl)nn12`, the outcome is reported as “inactive”.
With `N#CN=C1SCCN1Cc1ccc(Cl)nc1` the outcome was “inactive”.
For `O=c1n(Cl)c(=O)n(Cl)c(=O)n1Cl`, the outcome was “inactive”.
With `CC(C)NC(=O)N1CC(=O)N(c2cc(Cl)cc(Cl)c2)C1=O` the outcome was “inactive”.
For `Clc1nc(Cl)nc(Nc2ccccc2Cl)n1`, the outcome was “inactive”.
In the case of `CC1(C)C(C(=O)OC(C#N)c2cccc(Oc3ccccc3)c2)C1(C)C` (stereo unspecified), the outcome is reported as “inactive”.
In the case of `O=C(Nc1ccccc1-c1ccc(Cl)cc1)c1cccnc1Cl`, the outcome is reported as “inactive”.
With `N#Cc1c(Cl)cccc1Cl` the outcome was “inactive”.
With `CNC(=O)Oc1cccc2ccccc12` the outcome was “inactive”.
For `CNC(=O)N(C)c1nnc(C(C)(C)C)s1`, the outcome was “inactive”.
With `CCNC(=O)NC(=O)C(C#N)=NOC` the outcome was “inactive”.
For `CS(=O)(=O)c1cc(C(F)(F)F)ccc1C(=O)c1cnoc1C1CC1`, the outcome was “inactive”.
With `CC(C)Nc1nc(Cl)nc(NC(C)C)n1` the outcome was “inactive”.
In the case of `COP(=S)(OC)SCn1nnc2ccccc2c1=O`, the outcome is reported as “inactive”.
For `O=P(O)(O)CCCl`, the outcome was “inactive”.
In the case of `O=C(O)c1c(Cl)ccc2cc(Cl)cnc12`, the outcome is reported as “inactive”.
With `CC(C)Oc1cccc(NC(=O)c2ccccc2C(F)(F)F)c1` the outcome was “inactive”.
In the case of `OC(c1ccc(Cl)cc1)(c1ccc(Cl)cc1)C(Cl)(Cl)Cl`, the AC50 is reported as 38.6 µM (active).
For `Cc1cc(C)nc(Nc2ccccc2)n1`, the outcome was “inactive”.
With `CN=C=S` the outcome was “inactive”.
In the case of `C=C(C)CN(CC)c1c([N+](=O)[O-])cc(C(F)(F)F)cc1[N+](=O)[O-]`, the outcome is reported as “inactive”.
In the case of `COC(=O)NC(=S)Nc1ccccc1NC(=S)NC(=O)OC`, the outcome is reported as “inactive”.
For `COc1cc(Cl)c(OC)cc1Cl`, the outcome was “inactive”.
With `CSC(=O)c1c(C(F)F)nc(C(F)(F)F)c(C(=O)SC)c1CC(C)C` the outcome was “inactive”.
With `CS(=O)(=O)c1ccc(C(=O)C2C(=O)CCCC2=O)c([N+](=O)[O-])c1` the outcome was “inactive”.
With `COP(=S)(OC)Oc1ccc([N+](=O)[O-])c(C)c1` the outcome was “inactive”.
In the case of `CCOc1nc(C(Cl)(Cl)Cl)ns1`, the outcome is reported as “inactive”.
For `Nc1c(Cl)c(Cl)nc(C(=O)O)c1Cl`, the outcome was “inactive”.
With `CN/C(=N\[N+](=O)[O-])NCc1cnc(Cl)s1` the outcome was “inactive”.
